# According to ChEMBL document CHEMBL3988442, “University of Dundee, Small-Polar-MMV Screening Library” (2021):
# The campaign covered roughly 69,000 compounds. About 1,000 (1.4%) showed an effect of 50% or more. The sample holds strong results, similar compounds and a random draw of the others, so the mix is not that of the screen.
# System: Leishmania donovani
# Assay: Leishmania intramacrophage assay
# Format: functional, organism-based
# Parameters: scale not given: in the data most compounds retested in dose-response had high values
compound,measurement,setting,value
N[C@@H]1CCN(Cc2ccccc2CS(=O)(=O)c2ccccc2)C[C@H]1O,Percent Effect,"30.3 µM, […]",11.27%
O=S(=O)(Cc1ccccc1CN1CC[C@H](CO)[C@H](O)C1)c1ccccc1,Percent Effect,"30.3 µM, […]",22.14%
NC1CCCCN(Cc2ccccc2CS(=O)(=O)c2ccccc2)C1 (stereo unspecified),Percent Effect,"30.3 µM, […]",64.11%
Cc1cnn(C2CN(Cc3nc(-c4ccccn4)no3)C2)c1,Percent Effect,30 µM,-31.22%
O=S(=O)(c1ccccc1)N1CCCN(CCCn2ccnc2)CC1,Percent Effect,"30 µM, 30.03 µM",52.87%
Cc1ccc(S(=O)(=O)N2CCN(CCCn3ccnc3)CC2)cc1,Percent Effect,"30.3 µM, […]",3.879%
O=S(=O)(c1ccccc1)N1CCN(CCn2ccnc2)CC1,Percent Effect,"30 µM, 30.03 µM",0.5728%
CCc1cc(=O)[nH]c2nnc(SCC(=O)NC(C)C)n12,Percent Effect,"30.3 µM, […]",-15.02%
COc1ccc(C(=O)N2CC[C@@]3(O)CCCC[C@H]3C2)cc1OC,Percent Effect,"30.3 µM, […]",15.68%
Cc1ccc2cc(C3(O)CCN(C(=O)CSC(C)C)CC3)ccc2n1,Percent Effect,"30.3 µM, […]",27.25%
Cc1nc(C2CCCNC2)nc2c1CCCN2Cc1ccccn1.Cl.Cl (stereo unspecified),Percent Effect,"30.3 µM, […]",30.18%
CNc1cc(-c2ccc(COCCN)cc2)c2cc[nH]c2n1,Percent Effect,"30.3 µM, […]",-14.52%
CNc1cc(-c2cccc(CN)c2)c2cc[nH]c2n1,Percent Effect,"30.3 µM, […]",52.08%
CNc1cc(-c2ccccc2CN)c2cc[nH]c2n1,Percent Effect,"30.3 µM, […]",31.34%
C=C(C)CN1CCC(C(=O)c2cc(F)ccc2F)CC1,Percent Effect,30 µM,41.7%
Cc1cccc2c1nc(CCO)n2-c1ccc(C(=O)N2CCOCC2)o1,Percent Effect,"30.3 µM, […]",26.23%
CC(=O)N1N=C(COc2ccc(C)cc2)OC1c1ccc(N(C)C)cc1 (stereo unspecified),Percent Effect,"30.3 µM, […]",54.92%
COc1ccc(C2OC(COc3ccc(C)cc3)=NN2C(C)=O)cc1 (stereo unspecified),Percent Effect,"30.3 µM, […]",8.051%
COCCNc1nc(N2CCOCC2)nc2nccnc12,Percent Effect,"30.3 µM, […]",21.04%
CC(C)=CCN1CCN(C(=O)C2CC2)CC1,Percent Effect,"30.3 µM, […]",-4.864%
COc1ccccc1CC(NC(=O)N1CCC[C@@H]1CO)C(C)C (stereo partly specified),Percent Effect,"30.3 µM, […]",9.914%
CN(C)CC(C)(O)CNC(=O)Nc1sc2ccccc2c1Cl (stereo unspecified),Percent Effect,"30.3 µM, […]",53.76%
CN(C)C(=O)CCNC(=O)Nc1sc2ccccc2c1Cl,Percent Effect,"30.3 µM, […]",-8.505%
CS(=O)(=O)CCNC(=O)Nc1sc2ccccc2c1Cl,Percent Effect,"30.3 µM, […]",-48.56%
CN(CC(=O)NC(Cc1ccsc1)c1cccnc1)Cc1cccnc1.Cl (stereo unspecified),Percent Effect,"30.3 µM, […]",2.46%
O=c1[nH]c2c(c(=O)n1C1CCCCC1)CCC2Nc1ccccc1Cl (stereo unspecified),Percent Effect,"30 µM, 30.03 µM",19.4%
CC(CNC(=O)c1cccc(-n2cccn2)n1)Cn1ccnc1 (stereo unspecified),Percent Effect,"30.3 µM, […]",11.75%
O=C(NC[C@H]1CC[C@H](c2ccnc3ncnn32)CC1)C1CC1,Percent Effect,"30.3 µM, […]",16.97%
COCC(=O)NC[C@H]1CC[C@H](c2ccnc3ncnn32)CC1,Percent Effect,"30.3 µM, […]",23.66%
O=C(NC[C@H]1CC[C@H](c2ccnc3ncnn32)CC1)c1ccccn1,Percent Effect,"30.3 µM, […]",56.14%
COc1ccc(OCc2noc(CN(C)C3CCS(=O)(=O)C3)n2)cc1 (stereo unspecified),Percent Effect,"30.3 µM, […]",17.47%
O=C(CC1=CCCCC1)Nc1ccc(CN2C(=O)CCC2=O)cc1,Percent Effect,"30.3 µM, […]",-19.22%
CC(=O)N[C@@H]1CN(C2CCN(c3ccccc3F)CC2)C[C@H]1C(C)C,Percent Effect,"30.3 µM, […]",-2.556%
C[C@@H]1CN(C2CCN(c3ccccc3F)CC2)C[C@]1(C)O,Percent Effect,"30.3 µM, […]",31.62%
C[C@@H]1CN(C2CCN(c3ccccc3F)CC2)CC[C@]1(C)O,Percent Effect,"30.3 µM, […]",62.06%
CCC(O)CN1CCN(C(=O)c2cccn2Cc2ccccc2)CC1 (stereo unspecified),Percent Effect,"30 µM, 30.03 µM",13.25%
Cn1cc(C(=O)N[C@H]2CN(Cc3nccs3)[C@@H]3CCCO[C@H]23)cn1.O=C(O)C(F)(F)F,Percent Effect,"30.3 µM, […]",15.38%
CC(NCc1ccncc1)c1cc2c(cc1Br)OCCO2 (stereo unspecified),Percent Effect,"30.3 µM, […]",16.23%
CC(NCc1cccc2c1OCCO2)c1cc2c(cc1Br)OCCO2 (stereo unspecified),Percent Effect,"30.3 µM, […]",73.82%
CC(NCc1ccccn1)c1cc2c(cc1Br)OCCO2 (stereo unspecified),Percent Effect,"30.3 µM, […]",16.93%
O=C(NCCNc1ncccn1)N1CCN(c2nccs2)CC1,Percent Effect,"30.3 µM, […]",13.95%
CS(=O)(=O)Cc1cc(F)ccc1NCc1nnsc1Cl,Percent Effect,"30.3 µM, […]",-4.772%
Cn1ccnc1CN1CCC2(COCCN(Cc3ccsc3)C2)C1 (stereo unspecified),Percent Effect,"30 µM, 30.03 µM",46.66%
Cn1ccnc1CN1CCC2(CC1)COCCN(S(C)(=O)=O)C2.O=C(O)C(F)(F)F,Percent Effect,"30.3 µM, […]",39.8%
Cn1ccnc1CN1CCC2(CC1)COCCN(c1ncccn1)C2,Percent Effect,"30.3 µM, […]",59.31%
NCC(=O)N1CCC2(CC1)CN(C(=O)Cc1ccc(Cl)cc1)CCO2,Percent Effect,"30.3 µM, […]",-4.476%
Cc1nccn1C1CCCN(C(=O)c2cccc(Cn3ccnc3)c2)C1 (stereo unspecified),Percent Effect,30 µM,43.46%
CCN(CCO)C[C@@H]1CN(C(=O)c2sc3ccccc3c2C)C[C@@H]1CO,Percent Effect,"30.3 µM, […]",-0.1561%
CN(CC1CC1)C(=O)Cc1csc(-c2ncccn2)n1,Percent Effect,"30.3 µM, […]",39.01%
CN(CCC#N)C(=O)Cc1csc(-c2ncccn2)n1,Percent Effect,"30.3 µM, […]",54.73%
COc1ccc(-c2nc(CC(=O)N(C)CCC#N)cs2)cc1OC,Percent Effect,"30.3 µM, […]",0.3942%
